# Measured values taken from ChEMBL document CHEMBL3988442, “University of Dundee, Small-Polar-MMV Screening Library” (2021).
# Where “and” joins values, the source holds several entries; their conditions need not be identical. Identical values can stand only once. About 290 (0.85%) of roughly 34,000 compounds showed an effect of 50% or more. The sample as a whole holds a higher share of strong results than the screen did.
# System: Plasmodium falciparum
# Assay: Plasmodium falciparum sporozoite viability assay
# Format: functional, organism-based
# Design: scale not given: in the data most compounds retested in dose-response had high values
SMILES,Percent Effect (10 mM as filed; unlikely as a test dose),Percent Effect [%]
CC(NC(=O)NCCn1ccnc1)c1ccc2c(c1)OCCO2 (configuration not stated),–,-2.596
Cc1cc(CN2CCN(C(=O)c3sccc3C3CC3)CC2)no1,–,1.531
CNCC(=O)N[C@H]1CN(c2nc(C)c3c(n2)CCCC3)C[C@@H]1C1CC1,74.85% and 85.09%,–
Cc1ccnc(NC(=O)c2ccc(Cl)o2)c1,72.69% and 57.82%,–
COCC(=O)N1CC[C@@H]2O[C@H](COCc3ccncc3)CC[C@@H]21.O=C(O)C(F)(F)F,–,-3.886
O=C(CO)N1CCC(CCc2ccnc(Nc3cnccn3)c2)CC1,–,-3.121
Cc1n[nH]c(C)c1CC(=O)NCc1ccccc1Cl,–,-5.904
Cc1cc(CN2CCN(C(=O)NCc3csc(C)n3)CC2)on1,–,-16.07
CC(=O)N1CCCN(C(=O)NCc2ccc(-c3ccn[nH]3)cc2)CC1,–,9.841
Cc1cc(C)nc(N2CCC(CNC(=O)c3ccccn3)CC2)n1,–,1.904
CCc1ocnc1C(=O)N1CCCC1c1noc(C(C)C)n1 (configuration not stated),–,-5.615
Cl.Cn1ncc2c1CCCC2NCc1cc(Br)cs1 (configuration not stated),6.252% and 7.152% and 13.18%,–
Cn1cc(-c2nc(CN3CCc4c(ncn4C)C3)cs2)cn1,16.12% and 15.46% and 16.04%,–
Cc1ccnc(NC(=O)c2[nH]nc(C(C)C)c2Br)c1,109% and 104.4% and 105.9%,–
CCOC(=O)C1CCN(C(=O)c2cnn(-c3ccc(C)cc3)c2N)CC1,–,-31.22
COc1ncnc(N(C)C)c1NC(=O)c1cscc1C,–,-11.09
O=C(O)C(F)(F)F.O=c1ccc2c(n1CC1CC1)CCC(NCc1cccs1)C2 (configuration not stated),–,4.557
Cc1cccc(NC(=O)c2cnc(C3CCCNC3)cn2)n1 (configuration not stated),4.473% and -18.26% and -18.86%,–
Cc1csc2c(N3CCC(NCCCC4CCOC4)CC3)ncnc12 (configuration not stated),–,2.368
COc1cccc(CN2CCCCCC2c2sccc2C)c1O (configuration not stated),49.38% and 41.71%,–
CSc1cc2c(cc1NC(=O)NCC(=O)N(C)C)OCCO2,-16.92% and -17.04% and -26.51%,–
OCC1CCCN1c1cc(NCCc2nccs2)ncn1 (configuration not stated),21.04% and 15.76%,–

SMILES,Percent Effect (10 mM as filed; unlikely as a test dose),Percent Effect [%]
Cn1ncc(NCc2cccc(F)c2)c(Cl)c1=O,–,2.958
COc1cccc2ccn(CC(=O)NCC(C)C)c12,1.134% and -1.268%,–
CCn1ncc2c1C(COC)CN(Cc1ccc(F)cc1)C2.O=C(O)C(F)(F)F.O=C(O)C(F)(F)F (configuration not stated),–,5.175
CNc1cc(C)nc(N2C[C@H](NC(=O)C3CCOCC3)[C@@H](C3CC3)C2)n1,-9.822% and -7.832% and -7.881%,–
Cn1ccc(C(=O)NCc2cccc(CN3CCCC3)c2)cc1=O,–,11.38
Cl.O=C(NCC(F)F)c1cnc(C2CCCN2)cn1 (configuration not stated),–,6.016
CC(=O)Nc1nc(C(=O)N2CCCC(c3cc(C)[nH]n3)C2)cs1 (configuration not stated),–,3.993
CC(C(=O)N1CCOCC1)n1nc(-c2cccs2)cc(N)c1=O (configuration not stated),–,-6.596
CC(=O)N1CCCC(C(=O)c2cnn(-c3ccc(F)cc3)c2N)C1 (configuration not stated),27.98% and 70.48% and 45.02%,–
CCn1c(N)nc2cc(C(=O)NCCNc3ncccc3C)cnc21,-11.01% and -17.43%,–
CC(=O)N1CCc2ncc(CNC(=O)C3CCC3)n2CC1,–,-7.632
CCc1ccc(-c2cc(C(F)(F)F)nc(N3CCC(N)CC3)n2)cc1,67.54% and 55.39%,–
CNC(=O)CCC(=O)N1CCOC(c2ccc3cc(OC)ccc3c2)C1 (configuration not stated),98.94% and 98.67% and 101%,–
COc1cccc(CSCC2=Nc3ccccc3S(=O)(=O)N2)c1,–,-15.51
Cc1ccc(S(=O)(=O)N2CCN(Cc3ccncc3)CC2)c(Cl)c1,–,-1.432
Fc1ccc(-c2noc([C@@H]3Cc4nc[nH]c4CN3)n2)cc1,27.52% and 35.27%,–
CN(C)c1cccc(C(=O)NCC(O)c2cccs2)c1 (configuration not stated),12.86% and 4.207%,–
COc1cc(CCC(=O)N2CCC(c3cc4ncc(C)nc4[nH]3)C2)on1 (configuration not stated),–,3.144
CCc1nnc2n1CCN(CCC(=O)Nc1sccc1C#N)C2,–,5.694
Nc1nc2c(c3c1C(=O)NC3=O)CCC2,75.96% and 84.59%,–
Cc1cc(CN2CCOC(Cn3nc(C)cc3C)C2)on1 (configuration not stated),–,2.612
Cc1cccc(-n2c(C)cc(C(=O)N3CCn4c(C)nnc4C3)c2C)c1,50.81% and 47.19% and 51.44%,–

SMILES,Percent Effect (10 mM as filed; unlikely as a test dose),Percent Effect [%]
CC(C)N1CCO[C@@H]2CN(C(=O)NCc3ccccc3)CC[C@@H]2C1.O=C(O)C(F)(F)F,–,8.185
CN1CCOC(C(=O)Nc2ccc3c(c2)nc(C2CC2)n3C)C1 (configuration not stated),-13.44% and -13.85%,–
CC(C)CN(C)Cc1nc2c(cnn2C)c(=O)[nH]1,–,7.587
Cc1noc(CNc2ccc(C(=O)N3CCCC(C)C3)cc2C)n1 (configuration not stated),12% and 12.75% and 4.849%,–
CCc1ccc(C(=O)Nc2cccc(CN3CCCC3C(N)=O)c2)cc1 (configuration not stated),–,-39.95
COCCN1CCN(C(C)C(=O)Nc2ccnn2C(C)C)CC1 (configuration not stated),–,-4.51
COc1ncccc1CN1CCC2(CC1)CC(OCC1CC1)CO2.O=C(O)C(F)(F)F (configuration not stated),–,8.839
COCc1noc(-c2ccc(N3CCC[C@H]3CO)nc2)n1,100.4% and 89.16% and 80.89%,–
COc1ccc(Br)c(C(=O)NCC2CC2)c1,–,3.186
Cc1ccnc(NC(=O)CCNC(=O)c2ccccc2Cl)c1,67.45% and 43.1%,–
CCc1cnc(N2CCc3cc(C(=O)NC)c(N(C)C)nc3CC2)nc1.O=C(O)C(F)(F)F,–,0.8439
Cc1nc(-c2ccncc2)ncc1C(C)NC(=O)CN1CCCC1=O (configuration not stated),–,-5.692
FC(F)(F)Oc1ccc(-c2noc([C@@H]3Cc4nc[nH]c4CN3)n2)cc1,93.02% and 93.75%,–
CC(=O)N1N=C(c2ccccc2)OC1C(=O)NCCc1ccc(C)cc1 (configuration not stated),–,-14.76
CCOc1cc([C@H]2N[C@@H](c3nc(C)cs3)Cc3ccsc32)ccc1OC,–,5.89
CN(C)c1nc2c(c(=O)[nH]1)Cc1ccccc1OC2,9.66% and 16.82%,–
O=C(O)c1cc(S(=O)(=O)Nc2ccc(F)c(Cl)c2)cc2c1OCCO2,–,12.45
Oc1nnc(-c2ccccc2)c2sc(N3CCCCC3)nc12,60.86% and 56.27%,–
COC(=O)CNC(=O)Cn1ccc2cccc(OC)c21,53.7% and 45.8%,–
CCn1cc(NC(=O)Nc2ccc3c(c2)OCCO3)cn1,64.15% and 57.73% and 68.6%,–
CC(C)OC(=O)N1CCC(Cc2ccc(C(=O)O)cc2)C1 (configuration not stated),–,5.074
Cc1ccc(S(=O)(=O)NC(=O)c2c(C)noc2C(C)C)cc1C,–,-15.45

SMILES,Percent Effect (10 mM as filed; unlikely as a test dose),Percent Effect [%]
CN(C)CC1CN(Cc2nc(-c3ccccn3)no2)CCO1 (configuration not stated),–,24.23
OCC1CCCN1c1cc(N2CCc3ccccc3C2)ncn1 (configuration not stated),–,3.468
O=C(O)C(F)(F)F.O=C(O)C(F)(F)F.c1ccc(CN2CCC3(CC2)CCN(c2ccccn2)C3)nc1,–,11.38
Cc1cc(C(F)(F)F)nc(C2CCN(C(=O)CO)CC2)n1,–,-4.597
Cc1ccc(OCCN(C)C(=O)CCCC(N)=O)c(C)c1,–,-6.308
CCn1ncc2c1CCCC2NCc1ccc2c(c1)CCO2 (configuration not stated),59.7% and 48.65% and 59.52%,–
Cc1cc(Nc2ccccn2)nc(C2CCCN(CCO)C2)n1.O=CO (configuration not stated),–,9.991
CN(Cc1nnc(-c2cccs2)o1)Cc1nc2c(s1)CCCC2,22.52% and 35.26% and 20.64%,–
c1ccc(Cc2noc(CN3CCc4c(ncn4C4CC4)C3)n2)cc1,-14.98% and -2.391% and 8.348%,–
Cc1nn(C)c(Cl)c1C1CCCN1C(=O)c1cnn(C)c1C1CC1 (configuration not stated),–,4.376
OCC1CCCN1c1cc(NCCNc2cccnn2)ncn1 (configuration not stated),9.971% and -4.087%,–
COc1cccc(OCC2CCCN(C3CCN(C(C)=O)CC3)C2)c1 (configuration not stated),-11.14% and -12.8% and -12.12%,–
NCCO[C@H]1C[C@@H](O)C12CCN(C(=O)CCOc1ccccc1)CC2,3.322% and 1.71%,–
COc1ccc2c(c1)[C@@H](CCNC(C)=O)CC(C)(C)O2,–,3.641
Cn1cc(N2CCCC(NCc3cccc4c3OCCCO4)C2)cn1 (configuration not stated),–,11.2
CCOCC1CN(C(=O)c2ccncn2)Cc2cnn(CC)c21.O=C(O)C(F)(F)F (configuration not stated),–,-5.589
c1ccc2sc(CN3CCCC3c3noc(C4CC4)n3)nc2c1 (configuration not stated),57.55% and 55.22% and 51.03%,–
COCCOc1ccc(S(=O)(=O)Nc2cccnc2O)cc1C,-10.26% and -4.441%,–
Cc1cc(N2CCC3(CCCN(CCO)C3=O)C2)nc2cc(Cl)ccc12 (configuration not stated),–,-0.3581
CC(C)c1cc(NC(=O)c2ccc(NC3CC3)nc2)[nH]n1,–,15.54
CC(C)CN1C(=O)C[C@@H]2[C@@H]1CCN2Cc1cccc(C#N)c1.O=C(O)C(F)(F)F,–,7.99
